Source: paper PMC5540273 (PLoS ONE, 2017)

tested on: T1, DRAK2; details: concentration: 1 μM, replicates: in singlicate; n = 1
T1 construct: gene STK17B
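Also: KINOMEscan kinase panel screen.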

SMILES | %Inh [%]
COc1cc2c(cc1OC[C@@H](O)CO)ncc1c3ccc(C#N)cc3[nH]c21 | 99.7
COc1ccc(Nc2ncc(C#N)c(Nc3ccccc3C(N)=O)n2)cc1N1CCN(C)CC1.Cl [GSK1558669] | 83
Cc1cccc(-c2nc(-c3ccc(S(C)(=O)=O)cc3)sc2-c2ccncc2)c1 | 0
COc1cc(Nc2nccc(N3CCC(NC(=O)c4cccc(NC(C)=O)c4)C3)n2)cc(OC)c1OC (stereo not shown) [GSK1379754] | 29
Cc1ccc(NC(=O)c2ccnc(N3CCN(C)CC3)c2)cc1-c1ccc(C(=O)NCC2CC2)cc1 [GW775604] | 0
c1ccc(-c2cc(-c3c[nH]nc3-c3ccccn3)ccn2)cc1 [GW576604] | 0
O=C(Nc1n[nH]c2cc(-c3cccc(F)c3)ccc12)C1CC1 [SB-735464] | 0
Cc1c(Cn2c(C)nn3c(=O)cc(N4CCOC(C)C4)nc23)cccc1C(F)(F)F (stereo not shown) [GSK2344444] | 0
Cc1nnc(-c2ccc3ncc(-c4ccc(S(C)=O)cc4)n3c2)o1 (stereo not shown) | 7
CN(C(=O)c1ccc(-c2cc(-c3c[nH]nc3-c3ccccn3)ccn2)cc1)C1CCOCC1 [GW810083] | 2
Fc1ccc(-c2ncn(CCCN3CCOCC3)c2-c2ccccn2)cc1 [SB-211742] | 0
COc1cc2c(cc1OCCN1CCN(C)CC1)ncc1c3ccc(C#N)cc3[nH]c21 | 100
O=C(c1ccc(-c2cc(-c3c[nH]nc3-c3ccccn3)ccn2)cc1)N1CCOCC1 [GW812171] | 0
CC(=O)Nc1ccc(COc2ccc(Nc3ccnc4cc(-c5ccccn5)ccc34)cc2)cc1.Cl [GW440148] | 21
O=C(NOCC1CC1)c1ccc(F)c(F)c1Nc1ccc(I)cc1Cl | 21
COc1ccc(Nc2nccc(N3CCC(NC(=O)Nc4cc(C)ccc4C)C3)n2)cc1 (stereo not shown) [GSK1379741] | 0
Cc1ccc(C(=O)NCC(N)=O)cc1-n1c(C)cc(OCc2ccc(F)cc2F)c(Br)c1=O | 5

SMILES | %Inh [%]
Cl.Nc1ncnc2occ(-c3ccc(NC(=O)Nc4cc(C(F)(F)F)ccc4F)cc3)c12 [SB-707548] | 0
Nc1nc(-c2ccc3c(N)n[nH]c3c2)cc(N2CCCC2)n1 [GSK2227430] | 0
CN(C1=C(c2ccccc2)C(=O)NC1=O)c1ccccc1 [SB-334860] | 0
CN1c2ccc(CNc3ccc(F)cc3)cc2-c2c(cnn2C)S1(=O)=O | 0
COc1ccc(S(=O)(=O)NC2CCN(c3cc(C)nc(Nc4cccc(C#N)c4)n3)CC2)cc1.O=C(O)C(F)(F)F [GSK1653539] | 0
O=c1cc(N2CCOCC2)nc2n(Cc3cccc(Cl)c3Cl)c(C3CC3)nn12 [GSK2358994] | 9
N#Cc1ccc(-c2cc(-c3c[nH]nc3-c3ccccn3)ccn2)cc1 [GW693028] | 0
O=C(Nc1cccc(-c2nn3ncccc3c2-c2ccnc(Nc3cccc(C(F)(F)F)c3)n2)c1)c1c(F)cccc1F [GSK299495] | 0
CCc1ccnc(/C=C/c2n[nH]c3cc(Sc4ccccc4C(=O)NC)ccc23)c1 | 0
Nc1nccc(-c2c(-c3ccc(F)cc3)ncn2C2CCN(CC(F)(F)F)CC2)n1 [SB-236560] | 1
Cc1cn2c(=O)cc(N3CCOCC3)nc2n1Cc1cccc(Cl)c1Cl [GSK2334006] | 12
COc1ccc(COc2cc(-n3cnc4ccccc43)sc2C(N)=O)cc1 [GSK1024304] | 0
Fc1ccc(-c2ncn(CCCN3CCOCC3)c2-c2cccnc2)cc1 [SB-211743] | 0
CN1c2ccc(NCc3ccc(F)cc3)cc2-c2c(cnn2C)S1(=O)=O | 0
O=C(NCCNc1ccnc(Nc2ccc(F)cc2)n1)c1cc2ccccc2s1 [GSK1379874] | 33
Cc1cccc(-c2nc(Nc3ccc4ncsc4c3)c3ccccc3n2)n1 [GW867588] | 0
NCC(NC(=O)c1cc(-c2cn[nH]c2)c(-c2ccnc3[nH]ccc23)s1)c1ccccc1.O=C(O)C(F)(F)F.O=C(O)C(F)(F)F (stereo not shown) [GSK1325775] | 0

tested on: DYRK1A; details: concentration: 1 μM, replicates: in singlicate; n = 1

SMILES | %Inh [%]
COc1cc2c(cc1OC[C@@H](O)CO)ncc1c3ccc(C#N)cc3[nH]c21 | 99
COc1ccc(Nc2ncc(C#N)c(Nc3ccccc3C(N)=O)n2)cc1N1CCN(C)CC1.Cl [GSK1558669] | 99.8
Cc1cccc(-c2nc(-c3ccc(S(C)(=O)=O)cc3)sc2-c2ccncc2)c1 | 0
COc1cc(Nc2nccc(N3CCC(NC(=O)c4cccc(NC(C)=O)c4)C3)n2)cc(OC)c1OC (stereo not shown) [GSK1379754] | 17
Cc1ccc(NC(=O)c2ccnc(N3CCN(C)CC3)c2)cc1-c1ccc(C(=O)NCC2CC2)cc1 [GW775604] | 0
CSc1ccc(-c2cc3ncnc(SCC(=O)O)c3s2)cc1 | 0
c1ccc(-c2cc(-c3c[nH]nc3-c3ccccn3)ccn2)cc1 [GW576604] | 4
O=C(Nc1n[nH]c2cc(-c3cccc(F)c3)ccc12)C1CC1 [SB-735464] | 10
Cc1c(Cn2c(C)nn3c(=O)cc(N4CCOC(C)C4)nc23)cccc1C(F)(F)F (stereo not shown) [GSK2344444] | 7
Cc1nnc(-c2ccc3ncc(-c4ccc(S(C)=O)cc4)n3c2)o1 (stereo not shown) | 16
CN(C(=O)c1ccc(-c2cc(-c3c[nH]nc3-c3ccccn3)ccn2)cc1)C1CCOCC1 [GW810083] | 0
Fc1ccc(-c2ncn(CCCN3CCOCC3)c2-c2ccccn2)cc1 [SB-211742] | 11
COc1cc2c(cc1OCCN1CCN(C)CC1)ncc1c3ccc(C#N)cc3[nH]c21 | 94.6
O=C(c1ccc(-c2cc(-c3c[nH]nc3-c3ccccn3)ccn2)cc1)N1CCOCC1 [GW812171] | 0
CC(=O)Nc1ccc(COc2ccc(Nc3ccnc4cc(-c5ccccn5)ccc34)cc2)cc1.Cl [GW440148] | 4
O=C(NOCC1CC1)c1ccc(F)c(F)c1Nc1ccc(I)cc1Cl | 0
COc1ccc(Nc2nccc(N3CCC(NC(=O)Nc4cc(C)ccc4C)C3)n2)cc1 (stereo not shown) [GSK1379741] | 14
Cc1ccc(C(=O)NCC(N)=O)cc1-n1c(C)cc(OCc2ccc(F)cc2F)c(Br)c1=O | 0

SMILES | %Inh [%]
Cl.Nc1ncnc2occ(-c3ccc(NC(=O)Nc4cc(C(F)(F)F)ccc4F)cc3)c12 [SB-707548] | 0
Nc1nc(-c2ccc3c(N)n[nH]c3c2)cc(N2CCCC2)n1 [GSK2227430] | 9
CN(C1=C(c2ccccc2)C(=O)NC1=O)c1ccccc1 [SB-334860] | 10
CN1c2ccc(CNc3ccc(F)cc3)cc2-c2c(cnn2C)S1(=O)=O | 0
COc1ccc(S(=O)(=O)NC2CCN(c3cc(C)nc(Nc4cccc(C#N)c4)n3)CC2)cc1.O=C(O)C(F)(F)F [GSK1653539] | 6
O=c1cc(N2CCOCC2)nc2n(Cc3cccc(Cl)c3Cl)c(C3CC3)nn12 [GSK2358994] | 2
N#Cc1ccc(-c2cc(-c3c[nH]nc3-c3ccccn3)ccn2)cc1 [GW693028] | 17
O=C(Nc1cccc(-c2nn3ncccc3c2-c2ccnc(Nc3cccc(C(F)(F)F)c3)n2)c1)c1c(F)cccc1F [GSK299495] | 14
CCc1ccnc(/C=C/c2n[nH]c3cc(Sc4ccccc4C(=O)NC)ccc23)c1 | 8
Cl.Cl.Cl.Fc1ccc(-c2ncn(C3CCNCC3)c2-c2ccnc(Nc3ccccc3)n2)cc1 [SB-238039] | 0
Nc1nccc(-c2c(-c3ccc(F)cc3)ncn2C2CCN(CC(F)(F)F)CC2)n1 [SB-236560] | 5
Cc1cn2c(=O)cc(N3CCOCC3)nc2n1Cc1cccc(Cl)c1Cl [GSK2334006] | 20
COc1ccc(COc2cc(-n3cnc4ccccc43)sc2C(N)=O)cc1 [GSK1024304] | 16
Fc1ccc(-c2ncn(CCCN3CCOCC3)c2-c2cccnc2)cc1 [SB-211743] | 3
CN1c2ccc(NCc3ccc(F)cc3)cc2-c2c(cnn2C)S1(=O)=O | 0
O=C(NCCNc1ccnc(Nc2ccc(F)cc2)n1)c1cc2ccccc2s1 [GSK1379874] | 2
Cc1cccc(-c2nc(Nc3ccc4ncsc4c3)c3ccccc3n2)n1 [GW867588] | 3
NCC(NC(=O)c1cc(-c2cn[nH]c2)c(-c2ccnc3[nH]ccc23)s1)c1ccccc1.O=C(O)C(F)(F)F.O=C(O)C(F)(F)F (stereo not shown) [GSK1325775] | 44
